Compounds with a hit are over-represented: about 1.8% of the library has one in this group of screens.
TLR9-MyD88 inh: TLR9-MyD88 interaction inhibition; Q9NR96+Q99836; CHO BLA complementation TLR9-MyD88, CCF4 FRET ratio; inhibition, % at 4.98 µM; hit rate 0.21% among 340,000; AID 504734;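 active = inhibition above the mean over all tested compounds plus 3 SD, cut at about 21% in these data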;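 also: 0% = DMSO only wells and 100% = clavulanate BLA inhibitor control wells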
Mcl-1 Bim block: inhibitors of Bim-Mcl-1 interaction, human. Bead-based flow cytometry, Bim peptide-Mcl-1 binding. inhibition, % at 10 µM. hit rate 0.1% among 190,000. AID 1009; in the data active = inhibition above about 40%;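 also: 0% = no compound tracer wells and 100% = peptide blocker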
Mcl1-Bid inh: disrupts binding of human Mcl-1 to Bid peptide. Q07820. AID 1021. TR-FRET Mcl-1/Bid-Dy647 peptide binding, 1536-well. inhibition, % at 21.7 µM. hit rate 0.97% among 220,000;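 active = compounds that cut the binding signal by more than half at the single screening dose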;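 also: His-tagged Mcl-1 with europium anti-His antibody binding Bid BH3 peptide; 0% = Mcl-1 plus peptide wells and 100% = peptide-only wells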
Mcl1 Noxa PPI: disrupts binding of human Mcl-1 to Noxa peptide; hit rate 1.5% among 220,000; inhibition, % at 21.7 µM; Q07820; TR-FRET Mcl-1/Noxa peptide binding, 2 h;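 active = compounds that cut the protein-peptide binding signal by more than 50% relative to plate controls in a single-dose test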;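 also: His-tagged Mcl-1 with rhodamine Noxa BH3 peptide and terbium anti-His antibody; 0% = Mcl-1 plus Noxa peptide wells and 100% = peptide-only wells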
TLR4-MyD88 BLA: TLR4-MyD88 interaction inhibition in cells | AID 861 | HeLa CL3-4 TLR4/MyD88 BLA complementation, FRET ratio | hit rate 0.18% among 200,000 | inhibition, % at 8.4 µM; in the data active = inhibition above about 25%;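 also: 0% = vehicle and 100% = reference inhibitor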
NOD2-RIPK2 inh: NOD2-RIPK2 protein interaction inhibition | O43353 | CHO BLA complementation NOD2-RIPK2, CCF4 ratio | inhibition, % at 4.98 µM | hit rate 0.38% among 360,000; in the data active = inhibition above about 21%;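 also: 0% = vehicle only and 100% = reference blocker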
Active calls of the source: *; / = not tested or not shown.

SMILES	TLR9-MyD88 inh	Mcl-1 Bim block	Mcl1-Bid inh	Mcl1 Noxa PPI	TLR4-MyD88 BLA	NOD2-RIPK2 inh
C#CCOc1c(/C=C\c2nc(O)c([N+](=O)[O-])c(=O)[nH]2)cc(Br)cc1OC	-1.3	/	/	/	/	8.5
O=C(N=Nc1c(O)[nH]c2ccccc12)c1cc(-c2ccc(F)cc2)n[nH]1	2.7	-2.0	37.1	52.0*	1.0	1.7
O=c1nc2n(c3ccc([N+](=O)[O-])cc13)CCCCC2	-9.7	0.0	-6.3	8.0	-10.8	3.9
CC(=O)Nc1cccc(-c2ccnc3c2CC(C(=O)NCc2ccc(N(C)C)cc2)O3)c1 (stereo not drawn)	/	/	/	/	/	-5.2
Fc1cccc(Nc2nc(-c3ccncc3)nc3ccccc23)c1	11.1	47.0*	29.7	26.0	0.7	-8.3
COc1ccc(NC(=O)c2ccccc2NS(C)(=O)=O)cc1OC	0.4	-6.0	50.9*	8.0	19.8	-2.7
O=C(CSc1nc2scc(-c3ccco3)c2c(=O)n1-c1ccccc1)NCC1CCCO1 (stereo not drawn)	-5.4	-1.0	3.0	55.6*	-14.2	1.1
CC(=O)c1ccc(Oc2ccc(C(C)=O)cc2)cc1	1.7	-4.0	99.0*	-5.2	12.3	2.3
Cc1cc(NC(=O)NC(C(F)(F)F)C(F)(F)F)no1	-7.7	0.0	-2.1	-5.2	-11.6	-8.4
O=C(Oc1cc2oc(=O)cc(-c3ccccc3)c2cc1Cl)C1CCCCC1	17.1	-2.0	-38.8	9.9	20.1	28.6*
CC(C)(C)OC(=O)C[C@@H]1C/C=C\C[C@@H](CC(=O)N[C@@H](CO)Cc2ccccc2)C(=O)NCCOC1=O	-0.3	/	/	/	/	-7.9
O=c1cc(-c2ccccc2Cl)oc2c(NS(=O)(=O)c3cc(Cl)cc(Cl)c3O)ccc(O)c12	-6.0	0.0	70.2*	110.2*	1.5	5.9
COCCn1cnc2c(c1=O)c1nc3ccccc3nc1n2/N=C/c1ccc(OC)c(OC)c1	-4.4	/	-7.5	51.0*	/	-8.7
C=CCn1cnc2c(c1=O)c1nc3ccccc3nc1n2/N=C/c1cccc(OC)c1	-1.2	/	/	/	/	-5.9
COc1ccc(C(C#N)=C2C=CC(=NO)C=C2)cc1	10.6	/	-7.5	6.4	/	9.1
COc1ccccc1/C=C/C=N/NC(=O)c1ccccn1	5.9	-5.0	-6.6	11.1	-0.9	4.1
Cc1ccccc1NC(=O)c1ccccc1NC(=O)c1ccccc1F	-7.1	/	/	/	/	7.5
COc1ccc(C(=O)c2ccc(OC)c(Br)c2)cc1Br	-3.0	-2.0	-16.3	-17.0	-15.2	-1.5
O=C(Cc1sc(-c2ccccc2Cl)nc1-c1ccccc1)Nc1ccccc1	0.6	6.0	83.5*	-29.0	1.8	-4.5
O=C1CN(C(=O)CNCc2ccccc2)c2ccccc2N1	-7.1	/	69.3*	43.7	/	-6.1
Cc1onc(-c2c(Cl)cccc2Cl)c1C(N)=S	-4.2	-4.0	50.9*	16.3	-11.1	-5.4
Cc1cc(C)c(S(=O)(=O)NCCSCc2ccco2)c(C)c1	3.4	/	/	/	/	-2.6
CC(=O)c1ccc(NC(=O)CSc2nnc(-c3ccco3)c(-c3ccco3)n2)cc1	-7.9	9.0	-77.0	79.1*	-3.9	1.7
[O-]c1c[n+](-c2ccc(-[n+]3cc([O-])on3)cc2)no1	6.2	3.0	-29.6	56.7*	-1.9	1.0
Cc1nc2cc(N3CCCCC3)c(NC(=O)c3ccncc3)cc2c(=O)n1Cc1ccc(Cl)cc1	/	2.0	57.2*	10.6	-1.9	/
SMILES	TLR9-MyD88 inh	Mcl-1 Bim block	Mcl1-Bid inh	Mcl1 Noxa PPI	TLR4-MyD88 BLA	NOD2-RIPK2 inh
COC(=O)C(=O)C/C(=N/Nc1ncnc2ccccc12)c1ccc(Cl)cc1	2.4	/	/	/	/	0.9
CCOc1ccccc1NC(=O)CSc1nnc2ccc(-c3cccnc3)nn12	-5.9	40.0*	-18.7	-3.2	-0.6	-2.9
CCN(CC)c1ccc(NC(=O)CN2CCN(CC(=O)Nc3ccccc3F)CC2)cc1	-2.7	0.0	-51.3	55.0*	-1.6	-7.6
O=Cc1cn(-c2ccccc2)nc1-c1ccccc1	0.0	/	/	/	/	2.1
CCCCn1c(NCc2cccs2)nc2ccccc21	-1.8	0.0	-9.2	50.5*	-10.6	-5.2
Cc1nc2sc(C(=O)Nc3ccccc3Cc3ccccc3)c(C)c2c(=O)[nH]1	3.8	/	1.7	-1.2	/	-1.3
O=C(N/N=C/c1ccc(F)cc1)c1cc(-c2ccco2)nc2ccccc12	-13.3	-1.0	98.0*	104.4*	-6.3	-1.8
COc1ccc(C(C)=O)cc1COc1ccc(Cl)cc1Cl	/	/	92.5*	-11.2	/	-20.2
Cc1ccc(S(=O)(=O)NC(=O)Cn2nnc(-c3ccccc3)c2COc2ccc3ccccc3c2)cc1	/	/	/	/	/	-4.7
CC(OC(=O)/C=C/c1ccccc1)C(=O)N1CCc2ccccc21 (stereo not drawn)	-3.9	/	/	/	/	-5.0
Cc1ccc(/C=C/C(=O)Nc2cccc(S(=O)(=O)N3CCOCC3)c2)o1	-1.7	-5.0	-0.9	53.5*	2.3	-0.2
Cc1ccc(Cn2c(=N)c(C(=O)NCc3ccco3)cc3c(=O)n4ccccc4nc32)cc1	-17.6	-1.0	3.1	79.7*	9.2	-11.8
CC(=O)OC(C(=O)Nc1ccccc1C)C(OC(C)=O)C(OC(C)=O)C(OC(C)=O)C(=O)Nc1ccccc1C (stereo not drawn)	/	/	/	/	-17.2	/
Cc1ccc(-n2nnnc2C(=Cc2ccc(N(C)C)cc2)c2nnnn2-c2ccc(C)cc2)cc1	-7.2	-1.0	-8.5	-0.7	6.0	8.0
CCCS(=O)(=O)NC(=O)C1(C)CCCN(C(=O)COc2ccccc2)C1 (stereo not drawn)	/	/	/	/	/	-27.3
Cc1onc(-c2c(Cl)cccc2Cl)c1C(N)=O	-6.7	0.0	-7.9	-2.6	-0.8	-3.8
N#Cc1cc(NC(=O)c2ccc(F)cc2)c(=O)n2c1[nH]c1ccccc12	/	2.0	-32.7	60.8*	5.2	/
COc1ccc(/C=C2/SC(=O)N(CCC(=O)Nc3ccc(S(=O)(=O)Nc4nccs4)cc3)C2=O)cc1	-6.0	-8.0	41.5	96.0*	-2.6	-4.5
CCOC(=O)Cc1csc(-n2sc3ccccc3c2=O)n1	-2.6	-5.0	-43.2	68.1*	13.0	15.7
COc1cccc(CNC(=O)CSc2nc3ccc(C)cc3[nH]2)c1	12.9	/	/	/	/	-15.4
COCCCN(C(=O)Cc1ccc(S(=O)(=O)N2CCOCC2)s1)c1c(N)n(Cc2ccccc2)c(=O)[nH]c1=O	1.0	/	/	/	/	-12.8
COc1cccc2cc(-c3nc(-c4cccs4)cs3)c(=O)oc12	8.2	4.0	-27.0	5.8	19.6	3.4
COc1ccc(C(NC(=O)C2CCN(CCOc3ccccc3)CC2)c2ccccn2)cc1 (stereo not drawn)	/	/	/	/	/	0.8
CC(Oc1cccnc1[N+](=O)[O-])C(=O)Nc1ccc(Cl)cn1 (stereo not drawn)	-6.2	/	/	/	/	-5.9
Nc1nc(-c2ccccc2)c(-c2ccccc2)n1N	5.3	/	/	/	/	-0.5
O=c1[nH]c(SCc2nc3c(cnn3-c3ccccc3)c(=O)[nH]2)nc2ccccc12	-3.4	1.0	-2.9	-14.8	8.2	-14.0
CCOC(=O)NC(=O)/C(C#N)=C/c1ccc(N(C)C)cc1	/	/	81.9*	-2.2	/	-2.2

Assay outcomes: PubChem, several laboratories
